Screens (PubChem BioAssay)
This is a sample that favours compounds with a hit; in the whole collection about 2.4% have one here.
GLS inh: glutaminase GLS (human) inhibition; O94925; GLS enzymatic activity, qHTS titration; Potency, µM (top dose mostly 45.5 µM), most hits filed as inhibitors; 410,000 tested, 0.21% active; AID 624170
Target sequence (O94925 whole entry, looked up): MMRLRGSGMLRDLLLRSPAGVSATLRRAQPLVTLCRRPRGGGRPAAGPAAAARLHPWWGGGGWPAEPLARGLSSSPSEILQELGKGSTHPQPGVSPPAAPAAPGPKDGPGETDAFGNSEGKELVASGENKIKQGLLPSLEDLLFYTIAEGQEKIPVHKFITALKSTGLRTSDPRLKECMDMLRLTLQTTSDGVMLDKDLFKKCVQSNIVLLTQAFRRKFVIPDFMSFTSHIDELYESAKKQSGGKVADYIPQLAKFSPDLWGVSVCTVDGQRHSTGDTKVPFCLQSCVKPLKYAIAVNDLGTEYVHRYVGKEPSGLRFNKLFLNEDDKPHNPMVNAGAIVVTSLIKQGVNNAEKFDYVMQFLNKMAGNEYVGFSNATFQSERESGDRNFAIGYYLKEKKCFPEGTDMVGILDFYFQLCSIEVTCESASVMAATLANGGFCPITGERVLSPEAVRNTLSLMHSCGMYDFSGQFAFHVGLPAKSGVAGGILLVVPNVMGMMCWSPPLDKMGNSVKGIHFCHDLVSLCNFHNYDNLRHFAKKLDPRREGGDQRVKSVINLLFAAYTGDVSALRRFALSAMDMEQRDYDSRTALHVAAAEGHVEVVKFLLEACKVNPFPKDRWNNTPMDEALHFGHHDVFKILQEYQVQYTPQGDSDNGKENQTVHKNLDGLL
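hKGA in 45 mM KH2PO4 pH 8.2, 0.02% Tween-20 with pin-transferred compounds; 1 mM L-glutamine (stock) plus glutamate oxidase/HRP/Amplex Red coupling added. Fluorescence read initially and after 30 min at RT.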
POLB inh: DNA polymerase beta (human) inhibition. P06746. Pol beta primer extension/strand displacement, fluorescence kinetic. Potency, µM (top dose mostly 114 µM), usual class: inhibitors. 340,000 tested, 1.3% active
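10 nM enzyme + cpd, 15 min RT; start with substrate 50 nM final; read 0 min and after 10 min RT. Corrected, normalized data; 4-parameter Hill curve fit.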
Pol iota inh: DNA polymerase iota (human) inhibition. Q9UNA4. Pol iota fluorescent replication assay, 10 min. Potency, µM (series often up to 115 µM), usual class: inhibitors. 390,000 tested, 1% active. AID 588590
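Pol iota at 10 nM preincubated 15 min with compounds at room temperature; reaction started with fluorescent substrate, 50 nM final. Fluorescence read kinetically at 0 and 10 min; buffer-only wells as negative control.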
GCN5L2 inh: blocks human GCN5L2 histone acetyltransferase; GCN5L2 HAT assay, ThioGlo1 CoA-SH fluorescence; AID 504327; 390,000 tested, 0.21% active; Q92830; Potency, µM (top dose mostly 58.9 µM), most hits filed as inhibitors
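qHTS, 1536-well. 20nM enzyme, pH 7.5 HEPES/EDTA/Tween-20 buffer; 15 min compound preinc., RT. Start: 75uM H3(1-25), 70uM AcCoA, 50uM ThioGlo1. Read Ex340/Em540 at t=0 (autofluorescence flag) and t=20 min.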
Pol kappa inh-1: inhibitors of human DNA polymerase kappa; Potency, µM (titrated, usually from 107 µM), hits mostly inhibitors; 400,000 tested, 0.53% active; purified Pol kappa, fluorescent DNA synthesis assay, 10 min
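10 nM Pol kappa preincubated 15 min at room temperature with compounds, then reaction started with substrate at 50 nM final. Fluorescence read kinetically at 0 and 10 min; buffer-only wells served as negative control.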
Pol eta inh-1: inhibitors of human DNA polymerase eta | 390,000 tested, 1.2% active | recombinant Pol eta, fluorescent DNA replication assay | Q9Y253 | Potency, µM (series often up to 114 µM), actives largely listed as inhibitors
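Pol eta (10 nM) was preincubated with compounds for 15 min at room temperature, after which fluorescent replication substrate (50 nM final) was added to start the reaction. Fluorescence was read kinetically at 0 and 10 min.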
Pol kappa inh-2: confirmation of human DNA polymerase kappa inhibitors | Potency, µM, hits mostly inhibitors | purified Pol-kappa, fluorescent strand-displacement substrate | shares compounds with Pol eta inh-1 | 920 tested, 76% active
Pol eta inh-2: Pol eta (human) inhibition, cherry-pick confirmation; Potency, µM, actives largely listed as inhibitors; 2,600 tested, 64% active; shares compounds with Pol eta inh-1; Pol eta primer extension, TAMRA/BHQ fluorescence, 10 min
GLS confirm: confirmation of human glutaminase inhibitors; shares compounds with GLS inh; biochemical glutaminase enzyme inhibition assay; Potency, µM (highest dose often 46.1 µM), most hits filed as inhibitors; 35 tested, under 10 active; calls by dose curve
GLS HRP counter: counter-screen for glutaminase inhibitors: HRP coupled enzyme inhibition | shares compounds with GLS inh | HRP/glutamate oxidase coupled Amplex Red fluorescence counterscreen | activity change, negative = inhibition, % at 46.1 µM | 35 tested, under 10 active
GLS HEK tox: HEK-293 cytotoxicity, glutaminase hit confirmation; HEK-293 viability, CellTiter-Glo luminescence, 24 h; 35 tested, under 10 active; shares compounds with GLS inh; activity change, negative = cytotoxicity, % at 46.1 µM
Each line names hits and unclear results; the compound was inactive in the other large screens (follow-up assays come after a bar, where shown). Unless noted, calls come from the whole dose curve; as a rule, active = well fitted curve in the direction sought with a large enough effect; inconclusive = small, poorly fitted or top-dose-only effect, or another doubt; inactive = no such curve, though single readings can be large; an effect the other way counts as inactive or inconclusive.

O=C(CCOc1ccccc1)NO	none (no result: GLS inh, POLB inh, GCN5L2 inh, Pol eta inh-1)
CCc1ccc2[nH]c(=O)c(CN(Cc3cccnc3)Cc3nnnn3Cc3ccccc3)cc2c1	none (no result: GLS inh, POLB inh, GCN5L2 inh, Pol eta inh-1)
CCC(=O)OC1(C)C(=O)C=C2C=C(CCCC(=O)OC)OC=C2C1=O (stereo not given)	GLS inh inconclusive, Pol iota inh inconclusive, Pol kappa inh-1 inconclusive, Pol eta inh-1 25µM (no result: POLB inh, GCN5L2 inh) | Pol eta inh-2 54
O=C(Nc1ccc(S(=O)(=O)Nc2nccs2)cc1)c1cc(-c2ccccn2)nc2ccccc12	POLB inh inconclusive
Cc1cccc(OCC(=O)NC(Cc2ccccc2)C(=O)O)c1 (stereo not given)	none
CC[C@H](C)[C@H]1O[C@]2(CC[C@@H]1C)C[C@@H]1C[C@@H](C/C=C(\C)[C@H](O[C@@H]3C[C@H](OC)[C@H](O[C@@H]4C[C@H](OC)[C@@H](O)[C@H](C)O4)[C@H](C)O3)[C@@H](C)/C=C/C=C3\CO[C@@H]4[C@H](O)C(C)=C[C@@H](C(=O)O1)[C@]34O)O2	GCN5L2 inh inconclusive, Pol kappa inh-1 inconclusive (no result: POLB inh, Pol iota inh, Pol eta inh-1)
O=C(O)c1ccccc1NS(=O)(=O)c1cccc(-n2sc3ccccc3c2=O)c1	GLS inh 7.1µM, POLB inh inconclusive, Pol iota inh 25µM, GCN5L2 inh 0.45µM, Pol eta inh-1 50µM | GLS confirm 5.2µM | GLS HRP counter inactive | GLS HEK tox inactive
CN(C)c1cc(F)c(C=O)cc1F	none (no result: GLS inh, POLB inh, GCN5L2 inh, Pol eta inh-1)
C=Cc1ccc(Cn2c(C(=O)O)c(CNCc3ccccc3)c3ccc(C)cc32)cc1	none
CCOCCc1nnc(NC(=O)C(=O)c2cc(C)n(-c3cccc(Cl)c3)c2C)s1	none
S=c1[nH]nc(-c2ccccn2)n1/N=C/c1ccc(Br)s1	none
O=C(Nc1ccc2[nH]c(=S)sc2c1)c1ccccc1	GLS inh inconclusive
Cc1ccc(S(=O)(=O)Nc2ccccc2/C=N/c2nc3ccccc3n2C)cc1	GLS inh inconclusive | GLS confirm inconclusive | GLS HRP counter inactive | GLS HEK tox inactive
O=C(C[n+]1ccccc1Cl)c1cccc([N+](=O)[O-])c1	none (no result: GLS inh, POLB inh, GCN5L2 inh, Pol eta inh-1)
CSCC[C@H](NC(=O)[C@H](CCCNC(=N)N)NC(=O)[C@H](Cc1ccc(O)cc1)NC(=O)[C@@H]1CCCN1C(=O)CNC(=O)[C@H](CCC(=O)O)NC(=O)[C@H](CC(=O)O)NC(=O)[C@H](CCCCN)NC(=O)[C@H](CCCCN)NC(=O)[C@H](CCC(=O)O)NC(=O)[C@H](C)N)C(=O)N[C@@H](CCC(=O)O)C(=O)N[C@@H](Cc1cnc[nH]1)C(=O)N[C@@H](Cc1ccccc1)C(=O)N[C@@H](CCCNC(=N)N)C(=O)N[C@@H](Cc1c[nH]c2ccccc12)C(=O)NCC(=O)N[C@@H](CO)C(=O)N1CCC[C@H]1C(=O)N1CCC[C@H]1C(=O)N[C@@H](CCCCN)C(=O)N[C@@H](CC(=O)O)C(=O)O	none (no result: GLS inh, POLB inh, Pol iota inh, Pol eta inh-1)
COc1ccc(CC(=O)N/N=C/c2ccc(-c3cccc(C(=O)O)c3)o2)cc1OC	POLB inh 13µM, Pol iota inh inconclusive, Pol kappa inh-1 79µM, Pol eta inh-1 10µM | Pol kappa inh-2 12 | Pol eta inh-2 19
NS(=O)(=O)c1ccc(CNS(=O)(=O)c2cc(C(=O)O)ccc2Cl)cc1	GLS inh 11µM, POLB inh inconclusive, Pol iota inh inconclusive, Pol eta inh-1 20µM | GLS confirm 5.8µM | GLS HRP counter inactive | GLS HEK tox inactive
CCN(CC)c1ccc(NC(=O)COc2ccccc2C#N)cc1S(=O)(=O)Nc1ccccc1OC	GLS inh inconclusive | GLS confirm inactive | GLS HRP counter inactive | GLS HEK tox inactive
O=C(CSc1nc2ccccc2c(=O)n1-c1ccccc1)NC(=O)CN1CCCC1=O	POLB inh 13µM, Pol iota inh inconclusive, Pol kappa inh-1 inconclusive, Pol eta inh-1 45µM | Pol eta inh-2 inconclusive
COc1ccc(OC)c(S(=O)(=O)Nc2ccccc2O)c1	GLS inh 10µM (no result: POLB inh, GCN5L2 inh) | GLS confirm inconclusive | GLS HRP counter inconclusive | GLS HEK tox inactive
COc1ccc(S(=O)(=O)Nc2c(O)ccc3ccccc23)cc1OC	GLS inh inconclusive (no result: POLB inh, GCN5L2 inh) | GLS confirm inactive | GLS HRP counter inconclusive | GLS HEK tox inactive
COc1cc(C2CC(=O)N3CN(c4ccccc4C)CSC3=C2C#N)cc(OC)c1OC (stereo not given)	GCN5L2 inh inconclusive (no result: GLS inh, Pol iota inh, Pol kappa inh-1, Pol eta inh-1)
Cc1ccc(NS(=O)(=O)c2cc(C(=O)O)ccc2Cl)cc1	GLS inh 11µM, POLB inh inconclusive, Pol eta inh-1 inconclusive | GLS confirm inconclusive | GLS HRP counter inactive | GLS HEK tox inactive
Cn1c2ccccc2c(=O)c2cc(C#Cc3ccccn3)ccc21	none
Cc1nnc(NC(=O)CSc2nc3c([nH]c4ccccc43)c(=O)n2-c2ccc(Cl)cc2)s1	Pol eta inh-1 inconclusive
O=C1CSC(=S)N1Cc1cccnc1	Pol iota inh inconclusive, Pol eta inh-1 inconclusive | Pol eta inh-2 inconclusive
COc1ccc(S(=O)(=O)Nc2cccc3ccc(O)cc23)cc1	GLS inh 11µM (no result: POLB inh, GCN5L2 inh) | GLS confirm inactive | GLS HRP counter inconclusive | GLS HEK tox inconclusive
CCN(CC)c1ccc(N)cc1S(=O)(=O)Nc1ccccc1OC	GLS inh 7.1µM | GLS confirm inactive | GLS HRP counter inconclusive | GLS HEK tox inactive
O=C(Nc1ccccc1-c1cn2c(CN3CCNCC3)csc2n1)c1cnc2ccccc2n1	none (no result: GLS inh, POLB inh, GCN5L2 inh, Pol eta inh-1)
Nc1nc2c(c(=O)[nH]1)C(c1ccccc1)C1=C(N2)c2ccccc2C1=O (stereo not given)	none
O=C(Nc1ccccc1O)c1cccc(S(=O)(=O)Nc2ccccc2O)c1	GLS inh 10µM (no result: POLB inh, GCN5L2 inh) | GLS confirm inconclusive | GLS HRP counter inconclusive | GLS HEK tox inactive
Cc1cc(O)c(Oc2cc(C)cc(O)c2O)c(O)c1	GLS inh inconclusive, POLB inh 3.5µM, Pol iota inh 40µM, Pol kappa inh-1 22µM, Pol eta inh-1 22µM | Pol eta inh-2 38
Cc1cc(=O)[nH]c(SCC(=O)c2ccccc2)c1C#N	none
CN(C)N1C(=O)/C(=C/c2ccco2)SC1=Nc1ccccc1	Pol iota inh inconclusive (no result: POLB inh, GCN5L2 inh)
